Consider eight molecules from PubChem BioAssay (NCI).

Among the test systems are SK-MEL-2 melanoma; SN12C renal; UO-31 renal; TK-10 renal; ACHN renal; CAKI-1 renal; A498 renal; CCRF-CEM leukemia; MOLT-4 leukemia; SR leukemia; RPMI-8226 leukemia; OVCAR-8 ovarian; OVCAR-5 ovarian; OVCAR-4 ovarian; SK-OV-3 ovarian; IGROV1 ovarian; OVCAR-3 ovarian; HS 578T breast; NCI/ADR-RES ovarian; EKVX NSCLC.
Test in all cases: NCI-60 one-dose screen, 48 h (100 = growth as untreated, 0 = no growth, -100 = all killed)
Holding throughout (conditions): 10 µM unless noted

This is part of a sample that, as a whole, favours compounds with a hit. Of some 83,000 tested, about 20% had one in any assay.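 Cells were grown in 96-well plates and exposed to the test compound at a single concentration for 48 hours; results are reported as percent growth, with values below 10 considered active.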 Values without a mark were called inactive. The source made the active and inactive calls.

In the case of `COc1cc(-c2nc3cc(Cl)c(Cl)cc3[nH]2)ccc1OCC(=O)N=Nc1c(O)[nH]c2ccccc12`, the growth in the test on SK-MEL-2 melanoma was -80.7% (active); in the test on SN12C renal, -69.7% (active); with UO-31 renal it was 93.5%; in the test on TK-10 renal it was -12% (active); with ACHN renal, 20%; in the test on CAKI-1 renal, -46.8% (active). Besides, the growth is -45.9% (active) in the test on A498 renal; -44.8% (active) in the test with CCRF-CEM leukemia; -50.7% (active) in the test on MOLT-4 leukemia; -27.7% (active) with SR leukemia; -45.2% (active) in the test with RPMI-8226 leukemia; -59% (active) in the test on OVCAR-8 ovarian. The growth in the test on OVCAR-5 ovarian is -75% (active); in the test with OVCAR-4 ovarian, -92.7% (active); in the test with SK-OV-3 ovarian, -28.2% (active); in the test with IGROV1 ovarian, -86.8% (active); in the test with OVCAR-3 ovarian, -98.1% (active); with HS 578T breast, -47.9% (active).

In the case of `Oc1cccc2ccc(N/N=C/c3cc(CN4CCOCC4)c(O)c4ncccc34)nc12`, the growth in the test on SK-MEL-2 melanoma was 25%; with SN12C renal it was 20.2%; in the test with UO-31 renal, -4.14% (active); in the test with TK-10 renal, 23%; with ACHN renal it was -29.3% (active); in the test on CAKI-1 renal, 11.5%. Moreover, the growth with A498 renal is 21.3%; in the test with CCRF-CEM leukemia it was 16.6%; with MOLT-4 leukemia, 9.34% (active); with SR leukemia, 2.95% (active); in the test on RPMI-8226 leukemia it was 16.2%; with OVCAR-5 ovarian, 28.3%. Moreover, the growth in the test with OVCAR-4 ovarian is 14.2%; in the test on SK-OV-3 ovarian, -14.9% (active); in the test on IGROV1 ovarian, 18.7%; with OVCAR-3 ovarian, 23.2%; with HS 578T breast it was 36.3%; with NCI/ADR-RES ovarian, 2.84% (active).

Turning to `COc1cccc(-c2nn(C(C)(C)C)cc2-c2ccnc(NCCCNS(=O)(=O)c3ccc(C)cc3)c2)c1`, the growth in the test on SK-MEL-2 melanoma is 108%; with SN12C renal, 103%; with UO-31 renal it was 85.3%; with TK-10 renal, 98.8%; in the test on ACHN renal, 102%; in the test on CAKI-1 renal it was 92.8%. Moreover, the growth in the test with A498 renal was 94%; in the test on CCRF-CEM leukemia it was 94.6%; in the test on MOLT-4 leukemia it was 103%; in the test with RPMI-8226 leukemia, 99.3%; with OVCAR-8 ovarian, 103%; with OVCAR-5 ovarian, 105%. In addition, the growth with OVCAR-4 ovarian was 103%; with SK-OV-3 ovarian, 113%; in the test on IGROV1 ovarian, 111%; with OVCAR-3 ovarian, 122%; in the test on HS 578T breast it was 103%; in the test with NCI/ADR-RES ovarian, 98.4%.

For the molecule `COc1cccc(-c2nc3sccn3c2-c2ccnc(NCCCNS(=O)(=O)c3cccc(F)c3)c2)c1`, the growth was 7.47% (active) in the test with SK-MEL-2 melanoma; 28.5% in the test with SN12C renal; 11.4% with UO-31 renal; 61.1% with TK-10 renal; 20.7% with ACHN renal; 19.7% with CAKI-1 renal. Further, the growth with A498 renal is 64.4%; in the test on CCRF-CEM leukemia, 9.96% (active); in the test on MOLT-4 leukemia, 3.29% (active); with RPMI-8226 leukemia, -19.9% (active); in the test on OVCAR-5 ovarian, 59.4%; in the test with OVCAR-4 ovarian, 20.2%. Moreover, the growth in the test on SK-OV-3 ovarian is 54.3%; in the test on IGROV1 ovarian, 27.7%; in the test with OVCAR-3 ovarian, 39.6%; in the test with HS 578T breast it was 57.7%; in the test with NCI/ADR-RES ovarian, 4.88% (active).

`C/C1=C\CC[C@@]2(C)O[C@H]2[C@H]2OC(=O)C(CN3CCN(CC4C(=O)O[C@H]5[C@H]4CC/C(C)=C/CC[C@@]4(C)O[C@@H]54)CC3)[C@@H]2CC1` (some centres not stated): the growth is 107% with SK-MEL-2 melanoma; 96.8% in the test on EKVX NSCLC; 96.7% in the test on UO-31 renal; 87.1% in the test with ACHN renal; 94% with CAKI-1 renal; 114% in the test with A498 renal. The growth in the test with CCRF-CEM leukemia was 58%; in the test with MOLT-4 leukemia, 84.3%; in the test with SR leukemia it was 66%; with RPMI-8226 leukemia, 79%; with OVCAR-8 ovarian it was 91.5%; in the test with OVCAR-4 ovarian, 103%. For the same molecule, the growth in the test with SK-OV-3 ovarian is 110%; in the test with IGROV1 ovarian, 101%; in the test on OVCAR-3 ovarian, 79.7%; with HS 578T breast, 98.7%; with NCI/ADR-RES ovarian it was 101%.

In the case of `CCOc1ccc(-n2nc(C(=O)Nc3ccccc3)nc2-c2cc(OC)c(OC)c(OC)c2)cc1`, the growth in the test with SK-MEL-2 melanoma is 37.7%; in the test on EKVX NSCLC, 53.2%; with UO-31 renal it was 37.7%; in the test on ACHN renal, 62.8%; with CAKI-1 renal, 51.6%; in the test on A498 renal, 10.3%. Moreover, the growth in the test on CCRF-CEM leukemia is 50.8%; in the test on MOLT-4 leukemia it was 42.9%; in the test on SR leukemia, 17%; in the test on RPMI-8226 leukemia it was 47.4%; with OVCAR-8 ovarian it was 61.6%; with OVCAR-5 ovarian, 84.1%. Further, the growth in the test with OVCAR-4 ovarian is 59.5%; in the test on SK-OV-3 ovarian, 51%; with IGROV1 ovarian, 55.1%; with OVCAR-3 ovarian it was 43.2%; with HS 578T breast it was 39.6%; in the test on NCI/ADR-RES ovarian, 45.7%.

In the case of `C=C1C(=O)O[C@H]2[C@H]1CC/C(COC(=O)c1cc3cc(OC)ccc3[nH]1)=C\CC[C@@]1(C)O[C@@H]21`, the growth in the test with SK-MEL-2 melanoma was -76.2% (active); with SN12C renal, -80.8% (active); with UO-31 renal, -95.6% (active); in the test with TK-10 renal, -97% (active); with ACHN renal it was -93.9% (active); in the test on CAKI-1 renal, -95.1% (active). Also, the growth in the test on A498 renal was -95.3% (active); in the test on CCRF-CEM leukemia, -21% (active); with MOLT-4 leukemia, -14.6% (active); with SR leukemia, -21.1% (active); with RPMI-8226 leukemia, -20.3% (active); in the test on OVCAR-8 ovarian, -66.9% (active). Besides, the growth with OVCAR-5 ovarian is -58.6% (active); with OVCAR-4 ovarian, -81.5% (active); with SK-OV-3 ovarian it was 50.6%; with IGROV1 ovarian, -77.1% (active); in the test on OVCAR-3 ovarian, -97.4% (active); in the test on HS 578T breast it was -3.89% (active). For the same molecule, in the test on NCI/ADR-RES ovarian, the growth was -0.39% (active).

With `COc1cc(Nc2cc(C)nc(N3CCN(c4ccnc5cc(Cl)ccc45)CC3)n2)cc(OC)c1`, the growth was 26% in the test on SK-MEL-2 melanoma; 0.314% (active) with SN12C renal; -9.39% (active) in the test on UO-31 renal; 17.9% in the test with TK-10 renal; 7.48% (active) in the test with ACHN renal; 10.8% with CAKI-1 renal. Besides, the growth is -12.5% (active) in the test on A498 renal; 5.29% (active) with CCRF-CEM leukemia; 5.97% (active) in the test on MOLT-4 leukemia; -4.09% (active) in the test on SR leukemia; -13.5% (active) in the test on RPMI-8226 leukemia; 12.7% in the test on OVCAR-8 ovarian. The growth was 24.8% in the test on OVCAR-5 ovarian; 34.5% in the test with OVCAR-4 ovarian; 15.4% in the test with SK-OV-3 ovarian; -22.9% (active) in the test on IGROV1 ovarian; 6.15% (active) in the test with OVCAR-3 ovarian.
